# Inconclusive results are not listed. Where a call stands in place of a potency, no number is given. Active and inactive are the calls of the source. Calls follow the shape of the dose curve; as a rule, active = well fitted inhibition curve with a large enough effect; inconclusive = small, poorly fitted or top-dose-only effect; inactive = flat fitted curve, though single readings scatter.
# Test: BET inhibitor-based combinations targeting novel dependencies in MECOM-rearranged (r) AML: AML-194 cell line (AID 2202237; also: nearly all actives have a fitted effect of over 40% in size)
# Conditions: AML-194 (MECOM-r AML) viability, CellTiter-Glo, 48 h; series mostly up to 46 µM
# Outline: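 A 48 hr incubation preceded viability reading by CellTiter-Glo, with 15 min room-temperature development. Dose series had 11 points; normalization used DMSO and empty wells; AUC was computed and mean-centered per line as Z-AUC.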
row,Structure (SMILES),Potency
1,CN[C@@H]1[C@H](O[C@H]2[C@H](O[C@@H]3[C@@H](O)[C@H](O)[C@@H](N=C(N)N)[C@H](O)[C@H]3N=C(N)N)O[C@@H](C)[C@]2(O)C=O)O[C@@H](CO)[C@H](O)[C@H]1O,inactive
2,COc1ccc(-n2cnc3cc(C(=O)N4CCCCC4)ccc32)cc1,inactive
3,CNC(=O)c1cc(Oc2ccc3nc(N[C@@H]4CCCC[C@H]4O)sc3c2)ccn1,inactive
